# Reference: PubChem BioAssay (Tox21)
# Several values for one entry are separate records, joined by “and”; a condition that tells them apart may be missing. Identical values can stand only once. Results filed as inconclusive are left out. Entries that show only a call come without a potency. A structure can be active in one record and inactive in another. Activity calls are given as the source filed them. Calls follow the shape of the dose curve; as a rule, active = well fitted activation curve with a large enough effect in the repeat runs; inconclusive = weak or mixed curves; inactive = flat fitted curve, though single readings scatter.
# Assay: A CellTox Green Cytotoxicity Assay to monitor cytotoxicity in HepG2 cells - 40 hour (AID 1224879); also: nearly all actives have a fitted effect of over 40% in size
# Details: CellTox Green fluorescence; series mostly up to 76.8 µM
# From the text: National Center for Advancing Translational Sciences [NCATS]
# NIH Chemical Genomics Center [NCGC]
# U.S. Environmental Protection Agency [EPA]
# National Institutes of Environmental Health Sciences [NIEHS]
# National Toxicology Program [NTP]
# Cell-based models are critical for drug discovery. Determining the natural cytotoxic effects resulting from test compounds is an essential research activity. A CellTox Green Cytotoxicity Assay to monitor cytotoxicity in real time of continues cell culture during 40 hours of the compound treatment was used to screen Tox21 10K library compounds in HepG2 cells. CellTox Green Cytotoxicity Assay is a nonlytic, homogeneous, biofluorescent method to measure cytotoxicity in cell culture after experimental manipulation. The assay system uses a proprietary asymmetric cyanine dye that is excluded from viable cells but preferentially stains the dead cell's DNA. […] Viable cells produce no appreciable increases in fluorescence. Therefore, the fluorescence signal produced by the binding interaction with dead cell DNA is proportional to cytotoxicity.
# The mixture of HepG2 cell suspension and reagents were dispensed at 600cells/6 ul/well in 1536-well tissue culture treated black solid bottom plates using a Multidrop dispenser. After the assay plates were incubated at a 37 C/5% CO2 incubator for 5 hours, 23 nL of compounds dissolved in DMSO, positive and negative controls was transferred to the assay plate by a pintool work station. The plates were incubated at 37 C for 40 hours. The fluorescence intensity were measured at 0h, 8h, 16h, 24h, 32h and 40h time points using ViewLux plate reader during compound treatment.
# Potency is read from the fitted curve at half-maximal effect.
row,Structure (SMILES),Potency
1,CC(C)n1c(/C=C/[C@@H](O)C[C@@H](O)CC(=O)O)c(-c2ccc(F)cc2)c2ccccc21,4.36 µM (active) and 9.52 µM (active)
2,CCc1ccccc1O,inactive
3,Oc1ccc(OCc2ccccc2)cc1,inactive
4,O=C(O)c1ccc([N+](=O)[O-])cc1,inactive
5,Oc1c(Cl)cc(Cl)c(Cl)c1Cl,inactive
6,CCCCC(CC)COC(=O)CCCCCCCC(=O)OCC(CC)CCCC (stereo not given),43.6 µM (active)
7,O=C1CCCCC1,inactive
8,CCCCCCCCCCCCOCC1CO1 (stereo not given),inactive
9,O=C(c1ccc(O)cc1)c1ccc(O)cc1O,inactive
10,Cc1ccc(N)c(S(=O)(=O)O)c1,inactive
11,Cc1ccc(C(=O)O)o1,inactive
12,CCCCCCCCCCCCN,inactive and 21.9 µM (active)
13,C=C1CC[C@H](O)CC1=C/C=C1\CCC[C@]2(C)[C@@H]([C@H](C)/C=C/[C@H](C)C(C)C)CC[C@@H]12,inactive
14,COC(=O)c1ccccc1O,inactive
15,CC1CC(OC(=O)c2ccccc2O)CC(C)(C)C1 (stereo not given),inactive
16,S=c1nc[nH]c2nc[nH]c12,inactive
17,Nc1c(S(=O)(=O)O)cc(Br)c2c1C(=O)c1ccccc1C2=O,inactive
18,NCc1cccc(CN)c1,inactive
19,Oc1ccc2ccccc2c1N=Nc1ccccc1,inactive
20,CCCCCC/C=C/CCCCCCCC(=O)O,inactive

row,Structure (SMILES),Potency
1,CC1Cc2ccccc2N1NC(=O)c1ccc(Cl)c(S(N)(=O)=O)c1 (stereo not given),inactive
2,Cc1cc(NS(=O)(=O)c2ccc(N)cc2)no1,inactive
3,Nc1nc2ncc(CNc3ccc(C(=O)N[C@@H](CCC(=O)O)C(=O)O)cc3)nc2c(=O)[nH]1,inactive
4,OCC#CCO,inactive
5,CCCCC/C=C\C/C=C\CCCCCCCC(=O)OC,inactive
6,COCC(C)O (stereo not given),inactive
7,O=C1N=C(O)CN1/N=C/c1ccc(-c2ccc([N+](=O)[O-])cc2)o1,inactive
8,CCOC(=O)/C=C\C(=O)OCC,inactive
9,CCCCCCCCC,inactive
10,c1ccc2[nH]cnc2c1,inactive
11,NS(=O)(=O)c1cc2c(cc1Cl)NC=NS2(=O)=O,inactive
12,CNC[C@H](O)[C@@H](O)[C@H](O)[C@H](O)CO,inactive
13,COCC(=O)O,inactive
14,CC(C)(CO)COC(=O)C(C)(C)CO,inactive
15,CC(=O)Nc1ccc(C(=O)O)cc1,inactive
16,Clc1cc(Cl)c(Cl)cc1Cl,inactive
17,O=c1c(-c2ccc(O)cc2)coc2cc(O)ccc12,inactive
18,C[C@@H](O)[C@H]1C(=O)N2C(C(=O)O)=C(S[C@@H]3CN[C@H](C(=O)N(C)C)C3)[C@H](C)[C@H]12,inactive
19,CCc1ccc(O)cc1,inactive
20,Cc1cc(=O)[nH]c(C(C)C)n1,inactive
